Data on 42 sequences can be found in article PMC7819943, “Rice protein-binding microarrays: a tool to detect cis-acting elements near promoter regions in rice”.

Over roughly 39,000 sequences, “fluorescence intensity (a.u.)” has its median near 4,300; the highest 2% begin near 39,000. For the sample, the highest values were picked, then their nearest neighbours and some sequences at random.

In the assay the target is T1, OsSMF1 (Oryza sativa, UniProt Q6ZLB0 1-436).
T1 sequence: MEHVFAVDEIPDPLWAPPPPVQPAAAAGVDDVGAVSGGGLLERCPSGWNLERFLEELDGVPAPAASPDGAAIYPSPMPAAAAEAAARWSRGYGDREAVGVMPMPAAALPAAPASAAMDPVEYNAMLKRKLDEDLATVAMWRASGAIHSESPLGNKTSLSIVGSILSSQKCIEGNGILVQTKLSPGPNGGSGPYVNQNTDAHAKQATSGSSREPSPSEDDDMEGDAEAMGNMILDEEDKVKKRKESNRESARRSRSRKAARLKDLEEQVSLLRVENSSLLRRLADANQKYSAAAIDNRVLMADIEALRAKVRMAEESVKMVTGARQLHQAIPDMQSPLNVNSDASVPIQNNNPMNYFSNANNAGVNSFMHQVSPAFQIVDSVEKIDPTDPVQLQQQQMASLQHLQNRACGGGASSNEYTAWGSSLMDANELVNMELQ
Briefly: protein-binding microarray (RPBM); PBS, 2% BSA, 51.3 ng/ul salmon testes DNA, 50 uM zinc acetate, 200 nM TF, 25 C, 1 h; high values mean tight binding. The settings on record: protein: recombinant; tags: N-terminal polyhistidine and DsRed monomer fusion (pET32a); chain copies: 2; label: CyDye5-dUTP incorporated in the synthesized complementary strand; 3' TTTTT single-stranded linker to array surface; dsDNA, one strand shown. An outline of the steps:
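Transcription factors were made in E. coli BL21-CodonPlus as N-terminal fusions to a polyhistidine tag and DsRed, then purified on Ni–NTA. After primer extension with Cy5-dUTP and blocking with 2% BSA, a custom Agilent array was exposed for 1 h at 25 °C to 200 nM protein in PBS, 2% BSA, salmon testes DNA and 50 µM zinc acetate. Washed arrays were scanned on an Axon 4000B, and the binding signal is per-feature fluorescence intensity in arbitrary units.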
Turning to “AGAGGAAGAGGAAGAAGAGGTCATTCCGCCACGTCCCGGACGGAGTCACCTAGTGCAG”, the binding signal is 7090 fluorescence intensity (a.u.).

Turning to “TTCACAACACTTGCATGAACTCAGGTGTCAATGGTAAGGTCGGAGTCACCTAGTGCAG”, the binding signal is 3560 fluorescence intensity (a.u.).

For the sequence “GAACGGAACGCAACGTGCGGAGAGAGAGCGAGAGAGAAGCCGGAGTCACCTAGTGCAG”, the binding signal is 30600 fluorescence intensity (a.u.).

In the case of “CAGTAAGCTAGCAAACAAACACACAAGAATATTTGTGATCCGGAGTCACCTAGTGCAG”, the binding signal was 39900 fluorescence intensity (a.u.).

With “ACACAGCCACGCCCGTACGCAGCTACGTACGCACGCATCACGGAGTCACCTAGTGCAG”, the binding signal is 5670 fluorescence intensity (a.u.).

As to “ACTCTAAATTTAAACTTTTCACTCAATTGAAACTTTTCAACGGAGTCACCTAGTGCAG”, the binding signal was 24700 fluorescence intensity (a.u.).

As for “CATTCCCTCCTCCTCCTCCTCCTCCTCCTGAATCCCTCCTCGGAGTCACCTAGTGCAG”, the binding signal is 3380 fluorescence intensity (a.u.).

On to “AACCCCAGAAACCAGAGGCGGGCTGGTTGATCCATTCTTTCGGAGTCACCTAGTGCAG”, for which the binding signal was 45000 fluorescence intensity (a.u.).

For “CCGGATATGTTCTCGTAGTTTATATACGTTCATGATGACACGGAGTCACCTAGTGCAG”, the binding signal was 3450 fluorescence intensity (a.u.).

As for “GATTAATACGACTACTGTCATACGTACTGTACATGTCATGCGGAGTCACCTAGTGCAG”, the binding signal is 3720 fluorescence intensity (a.u.).

Regarding “CTCATCGTCCTCCACGTGTCCACCCATACACGTGTCGCCACGGAGTCACCTAGTGCAG”, the binding signal is 29800 fluorescence intensity (a.u.).

With “TGCACTATTCTATATTATATTATGCAAGTTTATTTTACGACGGAGTCACCTAGTGCAG”, the binding signal is 3260 fluorescence intensity (a.u.).

With “AAATTATGTCATTTTGATCAACAGTTGGTACAGTAGTACACGGAGTCACCTAGTGCAG”, the binding signal was 48000 fluorescence intensity (a.u.).

For “CGCAGCAAGCGTCACGTCACCAACTGTTTGCTCCAACTGTCGGAGTCACCTAGTGCAG”, the binding signal was 9370 fluorescence intensity (a.u.).

As to “GTCCGATCGGACGCACCACGCATCCTAGCCGTCCACGCCACGGAGTCACCTAGTGCAG”, the binding signal is 3180 fluorescence intensity (a.u.).

As to “GCGCACACACACACACAGATATATATATATATATATATATCGGAGTCACCTAGTGCAG”, the binding signal was 4200 fluorescence intensity (a.u.).

With “ACTTATGATATGAAACGGAGAGAGTAGTAGATAAGATTTTCGGAGTCACCTAGTGCAG”, the binding signal was 28400 fluorescence intensity (a.u.).

Turning to “ACGATATGACGGAAAAGTTGGAAGTTTGTGTGTAGAAAAGCGGAGTCACCTAGTGCAG”, the binding signal is 3140 fluorescence intensity (a.u.).

Turning to “GAGAGAAGAGGGGAAAAGAGAGAGGAGTTTGATGACGTGGCGGAGTCACCTAGTGCAG”, the binding signal is 39300 fluorescence intensity (a.u.).

Turning to “AAAGAATGACGATATGATGTGAGAAGTTTGTGAAGACTTGCGGAGTCACCTAGTGCAG”, the binding signal was 41100 fluorescence intensity (a.u.).

Consider “AGACTGAAAGAGAGAGGAAGGAAGAGAGATGACGTGGCATCGGAGTCACCTAGTGCAG”, for which the binding signal was 35800 fluorescence intensity (a.u.).

With “AAAATGGAGAGAAGAGGAAGGGACAGATGACGTGGCATCCCGGAGTCACCTAGTGCAG”, the binding signal is 48900 fluorescence intensity (a.u.).

“GGGAGGAAGAAGAAAGGGAGAGAGAGGGGATGACATGTGGCGGAGTCACCTAGTGCAG”: the binding signal was 5680 fluorescence intensity (a.u.).

Regarding “AGAGAAAGGAAGGGAAGAGAGAGGGTGATGACGTGGCGACCGGAGTCACCTAGTGCAG”, the binding signal was 35600 fluorescence intensity (a.u.).

On to “GAGAGGACGAAGGGAAAGAGAGAGATGGTGATGACGTGGCCGGAGTCACCTAGTGCAG”, for which the binding signal is 31600 fluorescence intensity (a.u.).

“TCAGAATGCGTGTGATGTAAAAGTTCGAGAAGACTTTGTTCGGAGTCACCTAGTGCAG”: the binding signal was 3210 fluorescence intensity (a.u.).

Take “CCATCTCCGACGAATGATGCTTTGACACTTAATGCTGCGTCGGAGTCACCTAGTGCAG”: the binding signal is 3350 fluorescence intensity (a.u.).

Turning to “CGGCTTACGGCCGCCTGTCGGGGAAGATGACTCCCTCTTCCGGAGTCACCTAGTGCAG”, the binding signal was 5050 fluorescence intensity (a.u.).

For the sequence “AACAAAAGTTGTTTTGACTCACGCGGTGGCTGTTGTCTGTCGGAGTCACCTAGTGCAG”, the binding signal is 6340 fluorescence intensity (a.u.).

Take “GGAAGCGGCTGCTGACAATGGGGATTAGATAGGCTAAGGGCGGAGTCACCTAGTGCAG”: the binding signal was 3700 fluorescence intensity (a.u.).

Consider “GTCACCGAAGGCGATTAAGGGACAAGCTATAGCTGATTTTCGGAGTCACCTAGTGCAG”, for which the binding signal was 46100 fluorescence intensity (a.u.).

Regarding “TTAAGGACGATTTTGTAATTCAGCTGACAAGACGAGGGATCGGAGTCACCTAGTGCAG”, the binding signal is 4300 fluorescence intensity (a.u.).

“CCGAGGCCCAATAAATTATGGGGTTGGCTCCAATAAATTACGGAGTCACCTAGTGCAG”: the binding signal was 3940 fluorescence intensity (a.u.).

On to “GCCATCTGACAACCAGTAAATGTACTGTCCACCGGGCCAACGGAGTCACCTAGTGCAG”, for which the binding signal was 6470 fluorescence intensity (a.u.).

On to “TTTCGCCATTTCCGACAATGTACTTCACCACTGATCTGAACGGAGTCACCTAGTGCAG”, for which the binding signal was 64900 fluorescence intensity (a.u.).

As for “TACTACTTCCGATCAGAGCCATACCAATGCCACGACACGACGGAGTCACCTAGTGCAG”, the binding signal was 4090 fluorescence intensity (a.u.).

Turning to “CAAGTGATAATCTATACCTAGTTGATGATGCCAATATCATCGGAGTCACCTAGTGCAG”, the binding signal was 4340 fluorescence intensity (a.u.).

Take “TGCAACCACCACCACCACGTCCCAAACTCGCACGTTTCTCCGGAGTCACCTAGTGCAG”: the binding signal is 4090 fluorescence intensity (a.u.).

As to “CTGTGTGAACAACAAATCAATGGCCACGTCATATATGTACCGGAGTCACCTAGTGCAG”, the binding signal was 16800 fluorescence intensity (a.u.).

Consider “CAAATGTTCTTTTGACGTATATGACCACATATTTGCAGTACGGAGTCACCTAGTGCAG”, for which the binding signal is 3520 fluorescence intensity (a.u.).

As for “ACAATGTTCCGGGTCTTATATTGCCAAATCAGTGACGTACCGGAGTCACCTAGTGCAG”, the binding signal was 59800 fluorescence intensity (a.u.).

Take “GGGCGCACCTACAGCACCAAGTGTAACCAGAGCTTACACACGGAGTCACCTAGTGCAG”: the binding signal is 3420 fluorescence intensity (a.u.).
